Screening results (PubChem)
G9a block = blocks human histone lysine methyltransferase G9a | G9a H3K9 monomethylation, AlphaScreen, 2 h | Potency, µM (doses to about 102 µM), without a hit: at the top dose activity, negative = inhibition, hits mostly inhibitors | AID 504332 | 350,000 tested, 8.8% active | Q96KQ7; note: % is set by controls: 0 for no effect and ±100 for the full control effect; nearly all actives have a fitted effect of over 75% in size
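Enzyme 20 nM + cpd, 15 min RT; add b-H3K9 pep 500 nM / SAM 20 uM; 2 h RT; anti-H3K9me1 Ab 0.5 ug/mL + SA donor / anti-rabbit acceptor beads 20 ug/mL each, 10 min; AlphaScreen read.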
HP1b chromo inh = HP1-beta chromodomain-methylated histone interaction inhibition | AlphaScreen HP1-beta / biotin-H3K9me3 peptide binding | Potency, µM (series often up to 114 µM), without a hit: at the highest dose activity change, negative = inhibition, actives largely listed as inhibitors | 390,000 tested, 0.56% active | AID 540317; note: nearly all actives have a fitted effect of over 70% in size
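Compound inhibition of the preformed complex between 50 nM HP1-beta and 50 nM biotinylated H3K9me3 peptide was read by AlphaScreen. Buffer was PBS pH 7.4 with 0.01% Tween-20. Incubations ran 30 min at room temperature, with 10 ug/mL donor/acceptor beads.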
PLK1 PBD block = blocks phosphopeptide binding to human PLK1 polo-box domain. P53350. Plk1 PBD binding of FITC phosphopeptide, fluorescence polarization. Potency, µM, without a hit: max response, negative = inhibition, actives largely listed as inhibitors. 360,000 tested, 2.8% active; note: series mostly up to about 57 µM; % is set by controls: 0 for no effect and ±100 for the full control effect; nearly all actives have a fitted effect of over 65% in size
JMJD2A Tudor inh = inhibitors of human JMJD2A Tudor domain; O75164; AlphaScreen JMJD2A-Tudor / H3K4me3 peptide binding; Potency, µM (titrated, usually from 114 µM), for inactives: at the highest dose activity change, negative = inhibition, most hits filed as inhibitors; 390,000 tested, 4.4% active; AID 504339; note: % is set by controls: 0 for no effect and ±100 for the full control effect; nearly all actives have a fitted effect of over 50% in size
Target sequence (O75164 whole entry, looked up, the tested form may be a part): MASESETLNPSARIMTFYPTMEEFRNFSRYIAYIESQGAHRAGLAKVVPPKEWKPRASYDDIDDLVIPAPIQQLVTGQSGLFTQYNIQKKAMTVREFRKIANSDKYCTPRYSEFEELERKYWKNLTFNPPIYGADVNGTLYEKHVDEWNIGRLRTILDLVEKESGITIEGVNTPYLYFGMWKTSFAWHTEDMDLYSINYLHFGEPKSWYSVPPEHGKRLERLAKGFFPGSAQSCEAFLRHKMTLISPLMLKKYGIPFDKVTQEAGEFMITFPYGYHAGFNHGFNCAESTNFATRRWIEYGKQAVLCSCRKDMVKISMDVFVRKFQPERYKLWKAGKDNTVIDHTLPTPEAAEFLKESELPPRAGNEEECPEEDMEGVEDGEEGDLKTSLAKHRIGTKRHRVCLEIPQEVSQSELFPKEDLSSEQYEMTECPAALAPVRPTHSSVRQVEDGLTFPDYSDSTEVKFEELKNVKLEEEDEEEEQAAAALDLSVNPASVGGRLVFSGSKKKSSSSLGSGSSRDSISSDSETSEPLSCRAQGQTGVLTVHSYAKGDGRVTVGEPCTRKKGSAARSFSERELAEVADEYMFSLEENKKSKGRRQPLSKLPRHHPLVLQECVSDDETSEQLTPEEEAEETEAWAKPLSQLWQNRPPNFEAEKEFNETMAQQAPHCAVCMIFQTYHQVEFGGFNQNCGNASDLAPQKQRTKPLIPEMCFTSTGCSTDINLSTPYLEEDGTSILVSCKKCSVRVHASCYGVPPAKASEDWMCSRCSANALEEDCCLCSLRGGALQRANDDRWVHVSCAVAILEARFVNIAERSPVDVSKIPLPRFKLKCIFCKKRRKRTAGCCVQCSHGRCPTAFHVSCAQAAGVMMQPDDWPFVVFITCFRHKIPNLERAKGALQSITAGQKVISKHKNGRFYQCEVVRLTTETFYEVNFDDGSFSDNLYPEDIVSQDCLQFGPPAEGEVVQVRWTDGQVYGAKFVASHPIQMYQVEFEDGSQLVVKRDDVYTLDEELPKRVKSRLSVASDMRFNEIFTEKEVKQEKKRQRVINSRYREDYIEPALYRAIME
Sfp inh = inhibitors of Bacillus subtilis Sfp phosphopantetheinyl transferase | Potency, µM, inactives show largest response in the series, negative = inhibition, most hits filed as inhibitors | 310,000 tested, 3.5% active | Q9F4F7 | Biochemical Sfp PPTase activity, qHTS;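 note: the enzyme is Sfp with the accession as filed and its product quenches rhodamine fluorescence; 0% = enzyme reaction without inhibitor and -100% = no enzyme wells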
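Fluorescence-quenching assay: 15 nM Sfp-PPTase preincubated 15 min at room temperature with compound, then 5 uM rhodamine-CoA and 12.5 uM BHQ-2-labelled YbbR peptide added. Fluorescence (ex 525/em 598 nm) read at start and after 30 min; difference gives rate.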
BAZ2B block = inhibitors of human BAZ2B bromodomain. Q9UIF8. AlphaScreen BAZ2B-H3K14Ac peptide displacement. Potency, µM (doses to about 114 µM), inactives show at the top dose activity change, negative = inhibition, hits mostly inhibitors. 360,000 tested, 4.4% active; note: % is set by controls: 0 for no effect and ±100 for the full control effect; nearly all actives have a fitted effect of over 60% in size
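Protein-peptide AlphaScreen: BAZ2B 50 nM, b-H3K14Ac 50 nM, 1x PBS pH 7.4 + 0.01% Tween-20. Preincubation 30 min RT; cpd 30 min RT (top 110 uM); beads 20 min RT, light-protected.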
An asterisk follows results filed as active; ? = inconclusive; / = not tested or not shown; [ ] = dose if it differs, or a comment. Hits are enriched below; roughly 12% of the tested compounds scored in any of these assays. Calls come from the whole dose curve; as a rule, active = well fitted curve in the direction sought with a large enough effect; inconclusive = small, poorly fitted or top-dose-only effect, or another doubt; inactive = no such curve, though single readings can be large; an effect the other way counts as inactive or inconclusive. Potency is the fitted concentration of half-maximal effect.

SMILES | G9a block | HP1b chromo inh | PLK1 PBD block | JMJD2A Tudor inh | Sfp inh | BAZ2B block
COc1cc(Nc2nc3c(S(=O)(=O)c4cccc(Cl)c4)nnn3c3ccsc23)cc(OC)c1 | 22%[59 µM] | 43% | / | 2% | / | -16%
COCCNC(=O)Cn1c(-c2cccs2)cc2cc(Cl)ccc21 | -19%[59 µM] | 24% | / | -11% | / | -12%
COc1ccc(NC(=O)c2c(C(=O)Nc3ccccc3)sc3nc(C)cc(=O)n23)cc1 | -8%[59 µM] | 29% | / | -4% | / | -4%
O=C(Nc1ccc2c(c1)oc1ccccc12)N1CCOCC1 | 6% | 48% | -1% | -7% | 18% | 4%
CCC(C)c1ccc(S(=O)(=O)Nc2cccnc2)cc1 (stereo not given) | 50µM* | 46% | -12% | -30% | 4% | -31%
CCOC(=O)C1CCN(C(=O)c2cccc(NS(=O)(=O)c3ccc(Br)cc3)c2)CC1 | 23%[12.7 µM] | 16% | -13% | -11% | / | 9%
CN(Cc1nccs1)C(=O)CC1C(=O)NCCN1Cc1ccc(-c2ccccc2)cc1 (stereo not given) | ? | -1% | 27µM* | ? | 45µM* | -35%
O=C(Nc1ccc(F)cc1F)c1cccnc1 | 18%[59 µM] | -15% | 27µM* | ? | 2% | 7%
CCc1ccc(OCC(=O)NC(=S)Nc2cccc(CO)c2)c(Br)c1 | -46%[12.7 µM] | 24% | 3% | -13% | 25µM* | -11%
COc1cc(C2C(C(=O)c3ccco3)=C(O)C(=O)N2CC2CCCO2)ccc1O (stereo not given) | 50µM* | 11% | 6% | ? | 4% | ?
CCOc1ccc(CCNC(=O)COC(=O)c2ccc(Br)o2)cc1OCC | ? | 3% | -9% | -11% | / | -8%
CCCN1CNc2c(c(=O)[nH]c(=S)n2CCc2ccc(C)cc2)C1 | / | 42% | / | -2% | / | /
COc1ccc(-n2cc(C(=O)NCCc3cc(OC)ccc3OC)c3ccccc3c2=O)cc1 | ? | -6% | / | 50µM* | / | ?
Cc1ccc(C)c(OCCCN2CCNCC2)c1 | ? | 23% | -7% | -25% | -6% | -2%
Cc1ccc(-c2nc3ccccn3c2Nc2ccccc2)o1 | 50µM* | 12% | -24% | -8% | 20µM* | -31%
COc1ccc(OC)c(CN2CCC(C(=O)N(C)CCc3ccc(OC)c(OC)c3)CC2)c1 | / | -22% | -1% | 22µM* | ? | 23%
Oc1ccc(N=Nc2ccccc2-c2nn[nH]n2)c(O)c1 | 35µM* | -5% | ? | ? | 15% | 50µM*
O=C(N1CCOCC1)N1CCN(S(=O)(=O)c2cccc([N+](=O)[O-])c2)CC1 | -17% | 48% | -7% | -16% | -10% | -9%[57.1 µM]
COc1ccc(Cl)c2sc(N(CCN(C)C)C(=O)c3ccc4c(c3)OCCO4)nc12 | 50µM* | -30% | 7% | ? | / | ?
CN(C)CCCN(C(=O)c1cc(Cl)sc1Cl)c1nc2cc3c(cc2s1)OCO3 | 50µM* | 0% | -14% | ? | -5% | ?
Cn1c(C(=O)NC2CCCC2)cc2c(=O)n(C)c3ccccc3c21 | -1% | 3% | 30µM* | ? | 9% | -1%
CCOC(=O)C1=C(CC)Nc2ccccc2N/C1=N\S(=O)(=O)c1ccc2ccccc2c1 | ? | 24% | -14% | -21% | 5% | -21%
O=C1NC(=Nc2ccc(F)cc2)CS1 | 32µM* | -14% | ? | -21% | 56µM* | -11%
Cn1c(=O)cc(OCCCC(=O)NCc2ccco2)c2ccccc21 | 2%[12.7 µM] | 2% | -9% | -17% | -1% | 0%
Nc1c(Cl)ncnc1N/N=C/c1ccc2ccccc2n1 | ? | -36% | -9% | 89µM* | -1% | 13µM*
SMILES | G9a block | HP1b chromo inh | PLK1 PBD block | JMJD2A Tudor inh | Sfp inh | BAZ2B block
CC1=NN(c2ccccc2)C(=O)/C1=C\C=C1\N(C)c2ccccc2C1(C)C | 14µM* | 32µM* | 22% | 56µM* | -7% | 10µM*
COc1cc(CC(=O)OCC(=O)NC2CCCCC2C)cc(OC)c1OC (stereo not given) | 17%[59 µM] | 44% | -5% | -6% | / | 9%
O=C(N/C(=C\c1ccco1)C(=O)N1CCCCC1)c1ccc([N+](=O)[O-])cc1 | / | 34% | -5% | -9% | / | /
CCOC(=O)c1cnc(-n2nc(C)cc2C)nc1Nc1ccc(O)cc1 | ? | 31% | -2% | -10% | 0% | -16%
O=C(CN1CCN(S(=O)(=O)c2ccc(F)cc2)CC1)c1ccc(O)c(O)c1 | 20µM* | 18% | -14% | ? | 18µM* | ?
CCc1ccc(NC(=O)c2cc3c(=O)n(Cc4cccs4)ccc3nc2C)cc1 | -6%[59 µM] | 98% | / | -35% | / | 3%
O=C(O)c1cccc(-n2cccc2/C=C/[N+](=O)[O-])c1 | 10µM* | 20µM* | 6.7µM* | 22µM* | 32µM* | 32µM*
CCOC(=O)/C=C1\CC(C(=O)OCC)Oc2c(OC)cccc21 (stereo not given) | 32µM* | 22% | ? | ? | -21% | /
COc1ccc2c(c1)[nH]c1c(=O)n(/N=C/c3ccc(OC)c(COc4ccccn4)c3)cnc12 | 9% | 7% | 0% | 79µM* | 8% | 4%
Cc1ccc(-n2c(C)cc(C3N=C(N)Nc4nc5ccccc5n43)c2C)c(C)c1 (stereo not given) | 5%[12.7 µM] | ? | 2% | 40µM* | ? | 40µM*
Clc1cnc(N/N=C/c2ccncc2)c(Cl)c1 | 11% | 22% | 0% | -17% | 9% | -1%
Cc1ccc(NC(=S)N(Cc2ccc(Br)cc2)Cc2ccc(C(=O)O)cc2)cc1C | 45µM* | -19% | ? | -27% | 17% | -28%
COCC(=O)N1CCc2nc(-c3ccccc3)c3c(c2C1)CO[C@@H](C)C3 | / | / | / | / | -9% | /
COC(=O)C/C=N/N=C1/NC(=O)/C(=C/C(=O)O)S1 | 45µM* | 90% | -2% | 50µM* | ? | -33%
Cc1nn(-c2ccccc2)c(OC(=O)c2ccccc2)c1S(=O)(=O)c1ccccc1 | ? | -1% | / | -30% | / | -19%
CN(C)N(C(=O)c1cc(-c2cccs2)nn1-c1ccccc1)C1CCS(=O)(=O)C1 (stereo not given) | 18µM* | 14% | -3% | -22% | / | 20%
CN(C)c1ccc(C(=S)N2CCN(S(=O)(=O)c3ccccc3)CC2)cc1 | 13µM* | 20% | -5% | 5% | -6% | ?
CCOC(=O)C1=C(C)N(c2ccc(OCC)cc2)C(=O)/C1=C\c1ccco1 | ? | 45µM* | -30% | 22µM* | 50µM* | 8.9µM*
COc1cccc2c(=S)c(CCC(C)=O)c(C)[nH]c12 | 1.6µM* | ? | ? | 10µM* | -3% | -8%
Cc1cccc(N2CCN(C(=O)c3ccc4[nH]c(C)c(C)c4c3)CC2)c1C | / | -38% | -5% | ? | / | /
Cc1ccc(Nc2nc(NCCO)c3ccccc3n2)cc1C | 79µM* | 39% | -8% | -36% | 79µM* | -34%
